Screening data (PubChem)
Hits are enriched below; roughly 19% of the tested compounds scored in any of these assays.
HT1080 IDH1KD tx: HT-1080 IDH1 knockdown cell toxicity (counter line) | 360,000 compounds, 2% hits | Potency, µM (doses to about 46.1 µM), for inactives: at the highest dose activity, negative = toxicity, hits mostly cytotoxic | AID 686971 | HT-1080 IDH1 knockdown viability, ATP luminescence, 48 h;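 further: potency means the concentration at half of the fitted maximal effect; 0% = DMSO wells and -100% = cell-free medium wells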
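CellTiter-Glo luminescence after 48 h compound exposure at 37 degrees C of IDH1-knockdown HT-1080 cells in 5% FBS RPMI. %Activity scaled between DMSO wells and cell-free media wells, with curves fitted and assigned curve classes.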
DT40 TDP1 CPT: DT40-hTDP1 cell growth loss with CPT; chicken DT40 Tdp1-/-;hTDP1 cells + 20 nM CPT, ATP luminescence, 48 h; Potency, µM (highest dose often 46.2 µM), for the others: at the top dose activity change, negative = growth inhibition, usual class: inhibitors; 420,000 compounds, 12% hits; AID 686979; further: potency means the concentration at half of the fitted maximal effect; nearly all actives have a fitted effect of over 55% in size
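Chicken DT40 Tdp1-/- cells stably complemented with human TDP1 were seeded at 400 cells/well in medium containing 20 nM camptothecin, exposed to pin-transferred compounds, and grown at 37 °C for at least 48 hr. Viability was read as ATP luminescence.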
DT40 TDP1 no CPT: qHTS for Inhibitors of human tyrosyl-DNA phosphodiesterase 1 (TDP1): qHTS in cells in absence of CPT | 420,000 compounds, 15% hits | DT40 Tdp1-/- hTDP1 cells, no CPT, ATP luminescence, 48 h | Potency, µM (titrated, usually from 46.2 µM), inactives show at the top dose activity change, negative = growth inhibition, hits mostly inhibitors; further: potency means the concentration at half of the fitted maximal effect; nearly all actives have a fitted effect of over 55% in size
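Cells were dispensed at 400 per well, compounds added by pin tool, plates incubated ≥48 hr at 37 °C, then CellTiter-Glo added for 30 min at room temperature before luminescence reading. Line: DT40 Tdp1-/- complemented with hTDP1; camptothecin omitted.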
HT1080-NT tox: kills 2HG-producing HT-1080-NT fibrosarcoma cells; HT-1080-NT fibrosarcoma viability, CellTiter-Glo ATP luminescence, 48 h; Potency, µM (titrated, usually from 46.1 µM), inactives show top-dose activity, negative = less viability, usual class: cytotoxic; 360,000 compounds, 1.6% hits; AID 686970;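 further: NT is the 2HG producing partner of a matched IDH1 knockdown line; potency means the concentration at half of the fitted maximal effect; 0% = DMSO-treated cells and -100% = media-only wells without cells; nearly all actives have a fitted effect of over 55% in size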
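HT-1080-NT fibrosarcoma cells (2HG-overproducing), 750 cells/well in RPMI with 5% FBS, dosed after 2 h and incubated 48 h at 37C. CellTiter-Glo luminescence normalized to DMSO and no-cell wells; concentration-response curves fitted and classed.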
IL1B secr inh: inhibitors of inflammasome signaling (IL-1 beta secretion). activity change, % at 57.5 µM. AID 743279. 360,000 compounds, 4.7% hits. THP-1 LPS/ATP IL-1B secretion, AlphaLISA, 16 h; stronger effect = lower value; in the data active means activity change below about -50%; inconclusive means mostly about -30% to -49%
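THP-1 cells pretreated 1 hr with compounds (up to 57.5 uM final), then stimulated with LPS (250 ng/mL final) plus ATP (1.25 mM final); secreted IL-1B measured by AlphaLISA after 16 hr, decreased signal indicating inhibition.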
* hit, by the source's call; ? = inconclusive; . = not tested or not shown; ! = repeats disagree; [ ] = remark or other dose. Unless noted, the call rests on the fitted dose curve; in most records, active means well fitted curve in the direction sought with a large enough effect; inconclusive means small, poorly fitted or top-dose-only effect, or another doubt; inactive means no such curve, though single readings can be large; an effect the other way counts as inactive or inconclusive. Unless noted, on the % scale 0 is the no-effect control and ±100 the full control effect.

SMILES	HT1080 IDH1KD tx	DT40 TDP1 CPT	DT40 TDP1 no CPT	HT1080-NT tox	IL1B secr inh
O=C1c2ccccc2C(Nc2ccc3c(c2)OCCO3)N1c1ccc(Cl)cn1 (stereo unspecified)	-4%	?	16µM*	-5%	19
c1ccc(CNc2ccnc(-c3cccnc3)n2)cc1	.	-27%	-24%	.	.
Cc1ccc(/C=C/C(=O)N(Cc2cccs2)C2CCS(=O)(=O)C2)cc1 (stereo unspecified)	7%	?	21µM*	-2%	-27
Nc1nc2ccc(S(=O)(=O)N3CCCCC3)cc2s1	1%	8.2µM*	9.2µM*	0%	-106*
COc1cccc(/C=N/NC(=O)N/N=C/c2cccc(OC)c2O)c1O	-19%	?	3.7µM*	-21%	-97*
O=S(=O)(c1ccccc1)[C@@]1(c2ccccc2)C[C@@H]2ON=C(c3cccc(-c4ccccc4)c3)[C@@H]2C1	6%	?	13µM*	13%	-1
COc1ccc(OCC(=O)N(Cc2cccs2)C2CCS(=O)(=O)C2)cc1 (stereo unspecified)	-3%	-2%	1%	3%	9
Cc1ccc(-n2c(=O)c3c(c4cc(C)ccc4n3C)n(CC(=O)NCCC3=CCCCC3)c2=O)cc1	.	-9%	-6%	.	.
CCOC(=O)CSc1nc2ccccc2c(=O)n1CCC(=O)NCCc1ccc(OC)c(OC)c1	1%	-7%	-20%	-1%	-3
COc1ccc(-c2oc3ncn4nc(-c5ccccc5OC)nc4c3c2-c2ccc(OC)cc2)cc1	.	-1%	-16%	.	.
CC(=O)c1ccc(N2CCN(C(=O)c3cc4ccc5cccnc5c4[nH]3)CC2)cc1	.	15µM*	18µM*	.	.
Cc1cc(-c2ccc(C)c(S(=O)(=O)NCC3CCN(Cc4ccc(F)cc4)CC3)c2)on1	?	18µM*	?	?	-88*
CCCC#Cc1cnc2c(c1)C(=O)N([C@H](C)CO)C[C@@H](C)[C@H](CN(C)S(=O)(=O)c1cccc(OC)c1)O2	-6%	?	10µM*	-1%	?
COc1ccccc1Cn1c(=S)[nH]c2cc(C(=O)NCCN(C)C)ccc2c1=O	-39%	?	-19%	-26%	-56*
CCOC(=O)N1C(=O)[C@@](CC)(c2ccccc2)N1C(=O)OCC	2%	8.2µM*	13µM*	-6%	.
CCCn1nc(C(=O)Nc2cccc(S(=O)(=O)N3CCOCC3)c2)c2ccccc2c1=O	-21%	?	26µM*	-26%	?
O=C(Nc1ccc(C(F)(F)F)cc1)C1(c2cccs2)CCOCC1	.	?	23µM*	.	.
CCOc1cc(N2CCOCC2)c(OCC)cc1NC(=O)COC(=O)c1ccc(OC)c([N+](=O)[O-])c1	17%	15µM*	23µM*	11%	0
O=C(N/N=C/C(Cl)=C/c1ccccc1)c1ccncc1	8%	9.2µM*	21µM*	-2%	-92*
Cn1c(SCc2cccc(C#N)c2)nc2ccccc2c1=O	?	?	?	?	-50*
CCCn1c(C(O)c2cc(OC)c(OC)c(OC)c2)nc2ccccc21 (stereo unspecified)	1%	?	21µM*	0%	45
O=C(COc1ccccc1)c1cn(CC(=O)N2CCCC2)c2ccccc12	-4%	-28%	4%	-5%	0
S=C(NCCN1CCOCC1)N/N=C/c1ccccc1	8%	11%	-3%	12%	20
O=C(CSc1nnc(NC(=O)c2ccccc2F)s1)NCC1CCCO1 (stereo unspecified)	0%	-7%	-4%	0%	-1
Cc1c(C(=O)NCc2ccccc2)oc2c1-c1[nH]ncc1CC2	.	?	-16%	.	.
SMILES	HT1080 IDH1KD tx	DT40 TDP1 CPT	DT40 TDP1 no CPT	HT1080-NT tox	IL1B secr inh
CCCC[C@@H]1CC2=C(C(=O)OC(C)(C)O2)[C@H](c2ccc(C(C)C)cc2)O1	-25%	-29%	?	?	48
N#Cc1ccc(CSc2nnc(-c3c[nH]c4ccccc34)n2-c2ccccc2)cc1	?	?	23µM*	-18%	-67*
O=[N+]([O-])c1ccc(C=NN2CCNC2=S)o1	-8%	18µM*	21µM*	0%	65
O=C(Nc1ccc(S(=O)(=O)N2CCCC2)cc1)C1CC(=O)N(CCc2ccc(F)cc2)C1 (stereo unspecified)	0%	-19%	?	0%	6
C#Cc1cccc(C(=O)NCc2nc(-c3ccccc3NC(=O)C3CCCO3)oc2C)c1 (stereo unspecified)	.	3%[9.04 µM]	-8%	.	.
CCc1nc2c(OCCOc3ccc(F)cc3)cccn2c1N(C)C(=O)C(C)C	2%	?	16µM*	1%	-8
COc1cccc(N2CCN(c3ccc(S(=O)(=O)N4CCN(C)CC4)cc3[N+](=O)[O-])CC2)c1	-5%	?	?	-5%	-5
CN(c1ccc(O)cc1)S(=O)(=O)c1ccc2ccccc2c1	-12%	12%	?	-21%	-62*
COC(=O)CN1C(=O)CSc2ccc(S(=O)(=O)Nc3ccc(C(C)=O)cc3)cc21	.	-15%	-2%	.	.
CC(C)CC(C(=O)NCCc1ccccc1)N1Cc2ccccc2C1=O (stereo unspecified)	.	?	21µM*	.	.
O=C(C[n+]1cccc(I)c1)c1ccc(F)cc1	.	-19%	-28%	.	.
Clc1ccc(N=C2SCC3CCCCN23)cc1 (stereo unspecified)	1%	-20%	-26%	12%	-4
CCN(C(=O)CSc1nc2ccccc2n1Cc1ccccc1C#N)c1ccccc1	.	15µM*	13µM*	.	.
Cc1ccc2oc(=O)n(CCNC(=O)Nc3ccc(Cl)cc3)c2c1	.	23µM*	16µM*	.	.
CCOC(=O)c1cc(-c2ccc(C)cc2)n(CC(=O)Nc2ccc(OC)c(Cl)c2)c1C	.	18µM*	16µM*	.	.
O=C(Nc1ccc(Cl)c(S(=O)(=O)N2CCOCC2)c1)c1cccs1	-8%	?	?	-8%	-10
O=C(Cn1nc(-c2ccc(Cl)cc2)c2ccccc2c1=O)NN1CCOCC1	3%	2%	-4%	1%	-17
COCCNC(=O)C(=O)c1c(-c2ccccc2)[nH]c2ccccc12	17%	5%	3%	7%	31
CC(=O)OC[C@@H]1CN(Cc2ccccc2)C[C@H](n2cnc3c(N(C)C(C)C)ncnc32)O1	0%	?	?	-1%	?
CCc1nn2c(N3CCOCC3)cc(C)nc2c1-c1ccc(F)cc1	0%	?	?	-1%	-2
O=C(CSc1nc2ccc(Cl)cc2[nH]1)NC1CCCc2ccccc21 (stereo unspecified)	?	?	21µM*	-21%	?
CC1=NN(C(N)=S)C(=O)C1N=Nc1cccc(C)c1 (stereo unspecified)	7%	3.3µM*	5.8µM*	7%	5
